High-throughput results: PubChem BioAssay, National Center for Advancing Translational Sciences (NCATS)
TDP1 inh: inhibitors of human tyrosyl-DNA phosphodiesterase TDP1 | actives 0.28% (n = 350,000) | Q9NUW8 | Potency, µM (highest dose often 130 µM), for the others: top-dose activity change, negative = inhibition, actives largely listed as inhibitors | recombinant TDP1, AlphaScreen DNA substrate cleavage; further: on the % scale 0 is the no-effect control and ±100 the full control effect; nearly all actives have a fitted effect of over 40% in size
Target sequence (Q9NUW8 whole entry, looked up): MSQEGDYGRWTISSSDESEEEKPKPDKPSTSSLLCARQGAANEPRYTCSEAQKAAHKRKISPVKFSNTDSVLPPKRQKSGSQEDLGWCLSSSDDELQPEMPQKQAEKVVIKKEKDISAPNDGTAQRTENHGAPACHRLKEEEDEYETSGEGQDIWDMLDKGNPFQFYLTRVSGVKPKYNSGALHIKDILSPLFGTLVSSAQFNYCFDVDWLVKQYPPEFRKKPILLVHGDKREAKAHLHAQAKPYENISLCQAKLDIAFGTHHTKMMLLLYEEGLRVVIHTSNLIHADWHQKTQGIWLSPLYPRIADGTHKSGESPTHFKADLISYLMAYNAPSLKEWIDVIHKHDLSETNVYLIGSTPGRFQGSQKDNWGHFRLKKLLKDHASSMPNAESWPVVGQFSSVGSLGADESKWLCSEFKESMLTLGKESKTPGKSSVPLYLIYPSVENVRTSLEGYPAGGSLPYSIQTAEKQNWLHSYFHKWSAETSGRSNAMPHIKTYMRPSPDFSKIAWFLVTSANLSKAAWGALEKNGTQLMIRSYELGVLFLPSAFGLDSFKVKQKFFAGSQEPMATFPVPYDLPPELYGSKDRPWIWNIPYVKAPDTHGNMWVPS
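Compounds were preincubated with Tdp1 (1 nM final) for 15 min at room temperature before substrate (15 nM final) started a 5 min reaction; beads (10 ug/ml final) were then added for 10 min before AlphaScreen detection.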
POLH inh: blocks human DNA polymerase eta activity; Q9Y253; recombinant Pol eta, fluorescent DNA replication assay; Potency, µM (titrated, usually from 114 µM), for inactives: at the highest dose activity change, negative = inhibition, actives largely listed as inhibitors; actives 1.2% (n = 390,000); further: on the % scale 0 is the no-effect control and ±100 the full control effect
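Fluorescent replication assay: 50 nM final substrate added after a 15 min room-temperature compound preincubation with 10 nM enzyme. Signal taken at 0 min and again at 10 min.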
POLK inh: inhibitors of human DNA polymerase kappa. purified Pol kappa, fluorescent DNA synthesis assay, 10 min. actives 0.53% (n = 400,000). Q9UBT6. Potency, µM (highest dose often 107 µM), inactives show at the highest dose activity, negative = inhibition, actives largely listed as inhibitors; further: on the % scale 0 is the no-effect control and ±100 the full control effect
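Enzyme at 10 nM met test compounds for 15 min at room temperature. Substrate addition (50 nM final) began the reaction, which was monitored by fluorescence at 0 and 10 min.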
FEN1 inh: blocks human flap endonuclease 1. actives 0.35% (n = 390,000). AID 588795. P39748. Potency, µM (doses to about 114 µM), without a hit: at the highest dose activity change, negative = inhibition, actives largely listed as inhibitors. Recombinant FEN1 flap cleavage, fluorescence, 15 min; further: on the % scale 0 is the no-effect control and ±100 the full control effect; nearly all actives have a fitted effect of over 65% in size
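Quantitative HTS format: each compound was titrated, incubated with 10 nM nuclease for 15 min at room temperature, then challenged with flap substrate at 50 nM final. Signal change over 15 min gave concentration–effect curves.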
POLB inh: DNA polymerase beta (human) inhibition | P06746 | Pol beta primer extension/strand displacement, fluorescence kinetic | Potency, µM (doses to about 114 µM), inactives show top-dose activity change, negative = inhibition, usual class: inhibitors | actives 1.3% (n = 340,000); further: on the % scale 0 is the no-effect control and ±100 the full control effect
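Enzyme-only controls used 10 nM Pol beta; buffer lacking enzyme served as negative control. Compound preincubated 15 min, then 50 nM substrate added; 0 and 10 min reads at room temperature.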
POLI inh: blocks human DNA polymerase iota activity; Potency, µM (titrated, usually from 115 µM), for inactives: top-dose activity, negative = inhibition, actives largely listed as inhibitors; actives 1% (n = 390,000); AID 588590; Q9UNA4; Pol iota fluorescent replication assay, 10 min
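Pol iota at 10 nM preincubated 15 min with compounds at room temperature; reaction started with fluorescent substrate, 50 nM final. Fluorescence read kinetically at 0 and 10 min; buffer-only wells as negative control.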
PGK validate: validation of Trypanosoma brucei phosphoglycerate kinase inhibitors. shares compounds with POLK inh. TbPGK coupled GAPDH assay, Kinase-Glo luminescence. Potency, µM (top dose mostly 57.5 µM), for inactives: at the top dose activity change, negative = inhibition, most hits filed as inhibitors. actives 79% (n = 500); further: on the % scale 0 is the no-effect control and ±100 the full control effect; nearly all actives have a fitted effect of over 65% in size
Pol iota confirm: Human Pol iota inhibitor confirmatory assay; Pol iota primer extension, TAMRA/BHQ fluorescence; Potency, µM, usual class: inhibitors; shares compounds with POLK inh; actives 77% (n = 1,500)
* marks the source's active call; other numbers are inactive results; [ ] = dose if it differs, or a comment. An excerpt weighted towards active compounds, which were near 2.4% of everything screened. The call rests on the fitted dose curve; in most records, active means well fitted curve in the direction sought with a large enough effect; inconclusive means small, poorly fitted or top-dose-only effect, or another doubt; inactive means no such curve, though single readings can be large; an effect the other way counts as inactive or inconclusive. Potency means the concentration at half of the fitted maximal effect.

Results for Cc1cccc(C(=O)NC(=S)Nc2cccc3nc(C)ccc23)c1 ?
TDP1 inh: -16%; POLH inh: inconclusive; POLK inh: -8%; FEN1 inh: -5%; POLB inh: 25µM*; POLI inh: 32µM*; Pol iota confirm: inconclusive

How did CNc1cc(C(=O)O)nc2ccccc12 do in these assays?
POLK inh: -24%; FEN1 inh: -1%; POLI inh: inconclusive

How did COc1cccc(C2c3c(ncn(-c4ccccc4-c4ccccc4)c3=N)Oc3ccc4ccccc4c32)c1 (stereo not given) do in these assays?
TDP1 inh: 1%

How did COc1ccc(CNC(=O)c2cc3cccc4c3n2CC(C)S4)cc1OC (stereo not given) do in these assays?
TDP1 inh: 8%; POLH inh: -8%; POLK inh: -14%; FEN1 inh: inconclusive; POLB inh: 5%; POLI inh: -4%

Results for NS(=O)(=O)c1ccc(-c2ccc(/C=N/NC(=O)c3ccc([N+](=O)[O-])cc3)o2)cc1 ?
TDP1 inh: -3%; POLH inh: 4%; POLK inh: -9%; FEN1 inh: -20%; POLB inh: -17%; POLI inh: -3%

Results for C/C(=N/NC(=O)c1cc(O)c(O)c(O)c1)c1ccc([N+](=O)[O-])cc1 ?
TDP1 inh: -1%; POLH inh: 14µM*; POLK inh: 13µM*; FEN1 inh: inconclusive; POLB inh: 1.8µM*; POLI inh: inconclusive; PGK validate: inconclusive

How did O=C(c1coc(=O)c(Br)c1)N1CCOCC1 do in these assays?
TDP1 inh: 22µM*; POLH inh: 10µM*; POLK inh: inconclusive; FEN1 inh: -11%; POLB inh: 6.3µM*; POLI inh: inconclusive; PGK validate: 29µM*

How did COc1ccc(/C=C(/NC(=O)c2cccs2)C(=O)NCc2ccco2)cc1OC do in these assays?
TDP1 inh: -1%; POLH inh: -7%; POLK inh: 8%; FEN1 inh: 2%; POLB inh: 3%; POLI inh: 12%

Results for O=C1c2ccccc2-c2nnc(-c3ccccc3)cc21 ?
TDP1 inh: 4%; POLH inh: -5%; POLK inh: 5%; FEN1 inh: -6%; POLB inh: 26%; POLI inh: inconclusive; PGK validate: 12µM*

What do the screens show for `Nc1ccc(N2CCCCC2)c2nonc12`?
TDP1 inh: 3%; POLH inh: 35µM*; POLK inh: -6%; FEN1 inh: inconclusive; POLB inh: 9%; POLI inh: inconclusive; Pol iota confirm: inconclusive

What do the screens show for `CCN(CC)CCNC(=O)CSc1nc2nc(C)c(Cc3ccccc3)c(C)n2n1`?
TDP1 inh: 3%; POLH inh: -16%; POLK inh: 5%; FEN1 inh: -6%; POLB inh: 18%; POLI inh: 10%

What do the screens show for `CN(c1ccc(/C=C/c2ccccc2)cc1)P1(=O)NCCCO1` (stereo not given)?
POLK inh: -20%; FEN1 inh: -13%; POLI inh: 24%

How did Nc1cc(-c2ccccc2)c[nH]c1=O do in these assays?
TDP1 inh: 3%

What do the screens show for `O=C(CN1C(=O)/C(=C\c2ccco2)SC1=S)Nc1ccc(O)cc1C(=O)O`?
TDP1 inh: -13%; POLH inh: 8.9µM*; POLK inh: -6%; FEN1 inh: -6%; POLB inh: 0.4µM*; POLI inh: inconclusive; PGK validate: 26µM*
